In PubChem BioAssay AID2391 (Southern Research Specialized Biocontainment Screening …, 2010):
Screen size: about 310,000 compounds; about 410 (0.13%) were called active. Another 2% or so got no clear call; they are omitted. The rule behind the calls is not given here. These entries were drawn from the full list. Results with a measured potency or affinity are listed apart.

Assay: inhibition of RSV-induced cytopathic effect – HEp-2 cells, primary 10 µM value included (AID 2391)
Conditions: at 10 µM, active compounds read high

CPE inhibition, inactive:
C=CCCCCCCCCC(=O)NN 1.7%, Cc1cnc(NC(=O)Cc2c[nH]c3ccccc23)s1 3.89%, CCc1nnc(NC(=O)Cc2c[nH]c3ccccc23)s1 2.52%, C/C=C(/C)C(=O)Nc1cccc(C2=NOC3(C2)C[C@@H](C(N)=O)N(C(=O)c2ccc(OC)cc2)C3)c1 (stereo partly specified) 0.8%, NC(=O)[C@H]1CC2(CC(c3cccc(NC(=O)COc4ccc(Cl)cc4)c3)=NO2)CN1C(=O)c1ccc(Cl)cc1 (stereo partly specified) -1.09%, C=C(C)C(=O)Nc1cccc(C2=NOC3(C2)C[C@H](C(N)=O)N(C(=O)c2ccccc2)C3)c1 (stereo partly specified) 1.43%, NC(=O)[C@@H]1CC2(CC(c3cccc(NC(=O)COc4ccc(Cl)cc4)c3)=NO2)CN1C(=O)c1ccccc1 (stereo partly specified) 15.3%, C=CCn1c(-c2cccn(Cc3ccc(Cl)cc3Cl)c2=O)n[nH]c1=S 8.02%, CCCN1CCOC(CC(=O)Nc2ccc([N+](=O)[O-])cc2)C1=O (stereo unspecified) -1%, O=C(c1cccc(S(=O)(=O)N2CCCC2)c1)N1CCN(c2ncccn2)CC1 1.05%, CCOC(=O)C1CCN(C(=O)c2cccc(S(=O)(=O)N3c4ccccc4CC3C)c2)CC1 (stereo unspecified) 0.5%, CC1CN(C(=O)c2cccc(S(=O)(=O)Nc3ccc(Cl)cc3)c2)CC(C)O1 (stereo unspecified) 4.6%, CCC(OC(=O)c1ccco1)C(=O)NCc1ccc(OC)cc1 (stereo unspecified) 1.29%, O=C(O)/C(=C\c1cccc(F)c1)c1ccc(S(=O)(=O)N2CCCCC2)s1 3.11%, CCC(C)[C@H](NC(=O)OC(C)(C)C)C(=O)N/N=C/c1cccc2nccnc12 (stereo partly specified) 0.75%, Cc1ccc2cc(/C=N/NC(=O)[C@H](C)NC(=O)OC(C)(C)C)c(Cl)nc2c1 2.96%, COc1ccc2nc(/C=N/NC(=O)CCCCCNC(=O)OC(C)(C)C)ccc2c1 6.33%, COc1ccc2nc(/C=N/NC(=O)[C@H](CCSC)NC(=O)OC(C)(C)C)ccc2c1 18.6%, C(=C/c1ccnc2nc(SC/C=C/c3ccccc3)nn12)/c1ccccc1 2.09%, Cc1cccc(CCNC(=O)c2nnc(Cc3ccc(Cl)cc3)o2)c1 2.96%, CNc1cc(C(F)(F)F)nc(-c2ccccn2)n1 -0.28%, COc1cc(OC)cc(C(=O)Nc2cccc3c2CCCC3)c1 -0.47%, C=CCn1c(=O)c2c3c(sc2n2c(Nc4ccccc4)nnc12)CCCC3 13.3%, O=C1OC(CCl)CN1Cc1ccc([N+](=O)[O-])cc1 (stereo unspecified) 0.81%, Cc1ccc(C)c(NC(=O)CN(C)C(=O)c2ccc(S(=O)(=O)N3CCCCCC3)cc2)c1 0.63%, O=C(CNC(=O)c1ccc(Br)cc1)N=Nc1c(O)[nH]c2ccc([N+](=O)[O-])cc12 6.52%, O=C(CNC(=O)c1ccco1)N=Nc1c(O)[nH]c2ccc(Br)cc12 7.48%, O=C(O)c1ccccc1N=Nc1c(O)[nH]c2ccc([N+](=O)[O-])cc12 1.41%, Cc1ccc(NCC(=O)N=Nc2c(O)[nH]c3ccc([N+](=O)[O-])cc23)cc1 2.27%, Cc1ccccc1NCC(=O)N=Nc1c(O)[nH]c2ccc([N+](=O)[O-])cc12 0.48%, O=C(N=Nc1c(O)[nH]c2ccc([N+](=O)[O-])cc12)c1ccccc1Cl 3.59%, Clc1cnc(N/N=C/c2ccco2)c(Cl)c1 5.1%, O=C(CC1C(=O)NCCN1Cc1ccoc1)NCc1cccc(OC(F)(F)F)c1 (stereo unspecified) -0.85%, CC(Sc1nnc(CNC(=O)c2ccco2)n1C)C(=O)Nc1nccs1 (stereo unspecified) -0.02%, CCN(CC(=O)NCc1ccc(F)cc1)C(=O)COc1ccc2ccccc2c1 1.64%, COC(=O)CSc1nnc(CNC(=O)c2ccccc2F)n1-c1ccc(F)cc1 1.47%, CSc1ccc(NC(=O)N2CCC(C(=O)c3ccc(F)cc3)CC2)cc1 8.24%, COc1ccc(S(=O)(=O)N2CCN(C(=O)c3ccc4ccccc4n3)CC2)cc1 3.49%, Cc1cc(C)c(NC(=O)CSc2nnc(CNC(=O)c3ccco3)o2)c(C)c1 -0.65%, Cc1cccc(-c2oc3ccccc3c2C#CCCCCO)c1 3.25%, COc1ccccc1-c1oc2ccccc2c1C#CCCO 3.39%, COc1cc(C2NC(C(=O)O)Cc3c2[nH]c2ccccc32)cc(OC)c1OC (stereo unspecified) 5.99%, CCC(=O)Nc1nnc(SCC(=O)c2ccc3c(c2)Cc2ccccc2-3)s1 42.4%, CC(=O)Nc1nnc(SCC(=O)c2ccc(F)cc2)s1 1.4%, Cc1c(NC(=S)Nc2ccc(Cl)cc2)c(=O)n(-c2ccccc2)n1C 2.83%, Cc1c(Cl)cccc1NC(=S)NCCN1CCOCC1 1.32%, COc1ccc(C(=O)COc2ccc3c(C)cc(=O)oc3c2)cc1 1.42%, Cc1ccc(-c2nnc3c4ccccc4c(C)nn23)cc1S(=O)(=O)N1CCN(CCO)CC1 8.23%, Cc1nn2c(-c3ccc(S(=O)(=O)N4CCN(C)CC4)o3)nnc2c2ccccc12 -1.89%, COc1ccc(-c2nnc3c4ccccc4c(C)nn23)cc1S(=O)(=O)N1CCN(CCO)CC1 -0.91%, Cc1ccc(-c2nnc3c4ccccc4c(C)nn23)cc1S(=O)(=O)N1CCN(C)CC1 0.37%, Cc1cc(NC(=O)CCC(=O)N(Cc2ccco2)C2(C(=O)NC3CCCC3)CCCCC2C)no1 (stereo unspecified) 2.17%, O=C(c1ccc(F)cc1)N1C2CCC1CC(O)(c1ccc(F)cc1)C2 (stereo unspecified) 0.65%, COc1ccc(S(=O)(=O)N2CCCCC2)cc1C(=O)N1CCCCCC1 1.11%, CC1Cc2ccccc2N1C(=O)COC(=O)c1ccc(Br)o1 (stereo unspecified) -0.89%, Cc1ccc(NC(=S)N2CCC(O)CC2)c(C)c1 3.11%
